The source of these data is PubChem BioAssay (NCI).

Values joined by “and” are separate entries in the source; they are usually repeats but may differ in a detail not shown here. Equal values may be shown once. This is part of a sample that, as a whole, favours compounds with a hit. Of some 79,000 tested, about 15% had one in any assay. A number with no mark means an inactive call. Active and inactive are the calls of the source. Cut-off read from the data, not from the text of the source: active = growth inhibition above about 70%; inactive = the rest.

Test [1] in a line: NCI Yeast Anticancer Drug Screen. Data for the rad50 strain (AID 155).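 Note: 0% = growth of vehicle-only cultures of the same strain.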 The settings on record: S. cerevisiae rad50 strain growth inhibition; at 50.0 µM; active compounds read high. In a few lines: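 Vehicle-treated cultures provide the reference for the growth inhibition reported for compound-exposed, repair-deficient yeast.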
Test [2] is described as follows: NCI Yeast Anticancer Drug Screen. Data for the mec2-1 strain (AID 157). The settings on record: S. cerevisiae mec2-1 strain, at 50.0 µM, active compounds read high. Put shortly:
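Using mec2-1 yeast: add compound, measure growth, express inhibition versus vehicle-treated cultures.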

Test [3] in a line: NCI Yeast Anticancer Drug Screen. Data for the sgs1 mgt1 strain (AID 161).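 Note: 0% = growth of cultures given vehicle only.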 The following applies: S. cerevisiae sgs1 mgt1 strain, at 50.0 µM, active compounds read high. In a few lines: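 Yeast cells carrying a defined DNA-repair defect were exposed to test compounds. Growth inhibition was measured relative to vehicle-treated controls.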
Test [4] in a line: NCI Yeast Anticancer Drug Screen. Data for the cln2 rad14 strain (AID 165).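 Note: 0% = growth equal to vehicle treated cultures.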 The settings on record: S. cerevisiae cln2 rad14 strain, at 50.0 µM, active compounds read high. In a few lines: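 Yeast strain cln2 rad14, bearing defects in cell cycle control and DNA repair, serves as the test system; values reflect growth inhibition compared with vehicle.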
A short description of test [5]: NCI Yeast Anticancer Drug Screen. Data for the bub3 strain (AID 167). The settings on record: S. cerevisiae bub3 mutant strain, at 50.0 µM, active compounds read high. In a few lines:
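Mutant yeast screening strain plus compound; vehicle-treated cultures serve as the 0% inhibition reference.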

The nature of test [6]: NCI Yeast Anticancer Drug Screen. Data for the mlh1 rad18 strain (AID 175). The settings on record: S. cerevisiae mlh1 rad18 strain growth inhibition; at 50.0 µM; active compounds read high. Put shortly:
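Steps: expose repair-defective yeast to compound; measure growth; express inhibition against vehicle-treated controls.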

Take `O=C(CCl)NC1CCCCC1`: the growth inhibition was 9.7% in test [1]; -8.45% in test [2]; 7.15% in test [3]; -4.25% in test [4]; 10.9% in test [5]; -6.45% in test [6].
On to `O=[N+]([O-])c1ncc[nH]1`, for which the growth inhibition in test [1] is 6.75%; in test [2] it was -19.7%; in test [3], 11.6%; in test [4] it was 3.1%; in test [5] it was 8.2%; in test [6], 14.9%.
`CCCCCCCCCCOC(=O)CC(C)=O.CCCCCCCCCCOC(=O)CC(C)=O.[Ni+2]`: the growth inhibition is -37.5% in test [1]; -9.3% in test [2]; -26.4% in test [3]; -45.1% in test [4]; 2.3% in test [5]; -39% in test [6].
As for `N.N.N.N.O=S(=O)([O-])[O-].[Co+3].[OH3+].[OH3+]`, the growth inhibition in test [1] was 2.25%; in test [2], -0.6%; in test [3], -22.5%; in test [4] it was 26.1%; in test [5] it was -4.7%; in test [6], -0.15%.
Take `O=C(Oc1ccc(S(=O)(=O)F)cc1Cl)c1ccc([N+](=O)[O-])cc1`: the growth inhibition in test [1] was 92.5% (active); in test [2] it was 68%; in test [3], 94.7% (active); in test [4], 92.8% (active); in test [5], 60%; in test [6], 93.7% (active).
For the compound `CO[C](=[W])c1ccccc1.[C-]#[O+].[C-]#[O+].[C-]#[O+].[C-]#[O+].[C-]#[O+]`, the growth inhibition was 12.2% in test [1]; -0.6% in test [2]; -2.3% in test [3]; 1.55% in test [4]; 1.05% in test [5]; -4.1% in test [6].
Turning to `CSc1sc2ccccc2[s+]1`, the growth inhibition was -10.8% in test [1]; -5.4% in test [2]; -0.35% in test [3]; 10.6% in test [4]; 9.55% in test [5]; 3.35% in test [6].
As to `c1ccc(C[P+]2(c3ccccc3)CCCCC2)cc1`, the growth inhibition in test [1] was -12.7%; in test [2] it was -1.05%; in test [3], -0.55%; in test [4], -22.6%; in test [5], -4.95%; in test [6] it was 3.1%.
For the compound `O=NN1CCCC1C(=O)O` (stereo not given), the growth inhibition is -10.8% and 0.75% in test [1]; -16.6% and -11.8% in test [2]; -14.2% and -12% in test [3]; 10.1% and 3.9% in test [4]; 3.45% and 1.65% in test [5]; -14% and -2.15% in test [6].
Take `CCOP(=O)(NC(C)C)OCC`: the growth inhibition in test [1] is -4.55%; in test [2], -18.6%; in test [3] it was -2.8%; in test [4], 16.9%; in test [5], 6.8%; in test [6], -1.8%.
Turning to `O=C(NC1CCCCC1)c1c(O)[nH]c(=S)[nH]c1=O`, the growth inhibition in test [1] was -20.4%; in test [2] it was -0.3%; in test [3], 14.8%; in test [4], 12.2%; in test [5], -4.9%; in test [6] it was -0.55%.
Take `O=C(CC(=O)C(F)(F)F)c1ccco1`: the growth inhibition in test [1] is 34%; in test [2], -25.9%; in test [3], -19.1%; in test [4], -49.8%; in test [5], -16.5%; in test [6] it was -8.45%.
In the case of `NC(=NC(c1ccccc1)c1ccccc1)N[N+](=O)[O-]`, the growth inhibition was -4.1% in test [1]; 5.3% in test [2]; -12.6% in test [3]; 2.95% in test [4]; 7.45% in test [5]; -17.9% in test [6].
As to `OCC[N+]12CN3CN(CN(C3)C1)C2`, the growth inhibition in test [1] was 21.9%; in test [2] it was 6.3%; in test [3], 20.1%; in test [4], 16.9%; in test [5] it was 4.55%; in test [6] it was 15.7%.
For the compound `CC(C)(C)OC(=O)NCC(=O)NC(CSC(c1ccccc1)c1ccccc1)C(=O)NCC(=O)O` (stereo not given), the growth inhibition in test [1] was 8.45%; in test [2], 7.3%; in test [3] it was 11%; in test [4], -6.35%; in test [5] it was -4.9%; in test [6], 15.1%.
Turning to `NC(=O)Cc1ccc([As]=O)cc1` (stereo not given), the growth inhibition in test [1] is 19.6%; in test [2] it was 10.1%; in test [3], 9.05%; in test [4] it was 21%; in test [5] it was 6.85%; in test [6], 14.9%.
For `CCCCOP(=O)(/C=C/c1ccccc1)OCCCC`, the growth inhibition was 86.3% (active) in test [1]; 77.9% (active) in test [2]; 80.2% (active) in test [3]; 24.7% in test [4]; 74.2% (active) in test [5]; 80.8% (active) in test [6].
As to `C=CCCOC(=O)CO[N+](=O)[O-]`, the growth inhibition in test [1] is 6.8%; in test [2], -0.7%; in test [3], 5.35%; in test [4], 8.8%; in test [5], -4.25%; in test [6] it was 4.1%.
Regarding `BrC(Br)c1cccc(C(Br)Br)c1`, the growth inhibition was 55.7% in test [1]; 37.8% in test [2]; 27.1% in test [3]; 37.5% in test [4]; 64% in test [5]; 56.6% in test [6].
Turning to `Oc1ccc(CCNCc2cc3c(cc2Br)OCO3)cc1`, the growth inhibition is 18.7% in test [1]; 12% in test [2]; -11.1% in test [3]; 1.2% in test [4]; 32.9% in test [5]; 21.9% in test [6].
